Data reported in the supplement of paper PMC7695840.
Counter-ions that a name gives are not always drawn.

tested on: Staphylococcus aureus MW2 (mecA+); experiment: normalized DsRed fluorescence (growth of mecA+ strain) (fraction of control range); higher = more growth of mecA+ strain; conditions: compound concentration: 150 uM; cefoxitin: subinhibitory; fluorescent label: DsRed
How it was run: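 S. aureus MW2 cells, pre-induced, were used as a 1:1 mix of a DsRed strain carrying the gene and a GFP strain lacking it, in LB with a subinhibitory antibiotic dose set each day. At 5 µL/well they were placed onto 150 μM compound (1.5% DMSO) in 1536-well plates, one replicate, and kept unshaken for 20 h at 37 °C, 90% humidity. After DsRed (540/590) and GFP (485/520) reads scaled per plate to single-strain control medians, plates with high untreated ratios and rows with DsRed/GFP >10 were excluded.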

Structure (SMILES) | normalized DsRed fluorescence
Cc1c(OCC(F)(F)F)ccnc1C[S+]([O-])c1nc2ccccc2[nH]1 (stereo not given) [Lansoprazole] | 0.553
OC(CCN1CCCC1)(c1ccccc1)C1CCCCC1 (stereo not given) | 1.7
CC(C)(C)C(=O)OCOP(=O)(COCCn1cnc2c(N)ncnc21)OCOC(=O)C(C)(C)C [Adefovir Dipivoxil (Preveon, Hepsera)] | 0.712
COc1cc2nccc(Oc3ccc(NC(=O)C4(C(=O)Nc5ccc(F)cc5)CC4)cc3)c2cc1OC [Cabozantinib malate] | 0.686
Cc1cccc(C)c1NC(=O)C1CCCCN1C (stereo not given) | 0.7
CC[C@@H](CO)NCCN[C@@H](CC)CO | 0.991
CO/N=C(\C(=O)N[C@@H]1C(=O)N2C(C(=O)O)=C(C[N+]3(C)CCCC3)CS[C@H]12)c1csc(N)n1 | 0.073
CCOC(=O)[C@H](CCc1ccccc1)N[C@@H](C)C(=O)N1Cc2cc(OC)c(OC)cc2C[C@H]1C(=O)O [Moexipril HCl] | 0.48
CN1C(C(=O)Nc2ccccn2)=C(O)c2ccccc2S1(=O)=O [Piroxicam (Feldene)] | 0.661
NCc1ccc(S(N)(=O)=O)cc1 | 0.71
CCN(CCCc1ccccc1)CCCc1ccccc1 | 1.17
CCCCCCCN(CC)CCCC(O)c1ccc(NS(C)(=O)=O)cc1 (stereo not given) [Ibutilide fumarate] | 0.737
O=C1CC2(CCCC2)CC(=O)N1CCCCN1CCN(c2ncccn2)CC1 | 0.71
CC(=O)O[C@]1(C(C)=O)CC[C@H]2[C@@H]3C=C(C)C4=CC(=O)CC[C@]4(C)[C@H]3CC[C@@]21C | 0.78
CN(C)CCc1c[nH]c2ccc(Cn3cncn3)cc12 | 0.751
Nc1cc(N2CCCCC2)nc(N)[n+]1[O-] | 0.731
CNC(=C[N+](=O)[O-])NCCSCc1csc(CN(C)C)n1 | 0.785
O=NN(CCCl)C(=O)NC1CCCCC1 | 0.767
OCc1ccccc1O | 0.713
Cn1c(=O)c2[nH]cnc2n(C)c1=O [Aminophylline (Truphylline)] | 1.18

Structure (SMILES) | normalized DsRed fluorescence
C#C[C@]1(O)CC[C@H]2[C@@H]3CCC4=CC(=O)CC[C@@H]4[C@H]3CC[C@@]21C [Norethindrone (Norethisterone)] | 0.621
C#CCN[C@@H]1CCc2ccccc21 | 0.693
CCC1(C)CC(=O)NC1=O (stereo not given) | 0.691
CCN(CC)C(=O)c1cccnc1 | 0.829
Cn1ncnc1[C@H]1c2n[nH]c(=O)c3cc(F)cc(c23)N[C@@H]1c1ccc(F)cc1 [Talazoparib (BMN 673)] | 0.777
CCCSc1nc(N[C@@H]2C[C@H]2c2ccc(F)c(F)c2)c2nnn([C@@H]3C[C@H](OCCO)[C@@H](O)[C@H]3O)c2n1 [Ticagrelor] | -0.0335
C[N+](C)(C)CC(=O)O | 0.899
CN(C)CCCN1c2ccccc2CCc2ccc(Cl)cc21 | 0.939
OCCN(CCO)c1nc(N2CCCCC2)c2nc(N(CCO)CCO)nc(N3CCCCC3)c2n1 | 0.744
CC(=O)/N=c1/sc(S(N)(=O)=O)nn1C | 0.53
O=C(CCCN1CCC(O)(c2ccc(Br)cc2)CC1)c1ccc(F)cc1 | 1.21
CCN(CC)CCOC(=O)c1ccc(N)cc1 | 0.634
OCCOCCN1CCN(C(c2ccccc2)c2ccc(Cl)cc2)CC1 (stereo not given) | 0.833
C[C@@H]1C[C@H]2[C@@H]3CCC4=CC(=O)C=C[C@]4(C)[C@@]3(Cl)[C@@H](O)C[C@]2(C)[C@@]1(OC(=O)c1ccco1)C(=O)CCl | 1.18
Nc1ccc(S(=O)(=O)Nc2ncccn2)cc1 | 0.718
CCOC(=O)O[C@]1(C(=O)OCCl)CC[C@H]2[C@@H]3CCC4=CC(=O)C=C[C@]4(C)[C@H]3[C@@H](O)C[C@@]21C [Loteprednol etabonate] | 0.603
Nc1ccc(S(=O)(=O)Nc2ccccn2)cc1 | 0.542
CCC[C@H](NC(=O)[C@@H]1[C@H]2CCC[C@H]2CN1C(=O)[C@@H](NC(=O)[C@@H](NC(=O)c1cnccn1)C1CCCCC1)C(C)(C)C)C(=O)C(=O)NC1CC1 [Telaprevir (VX-950)] | 1.39
CC(C)Cc1ccc(C(C)C(=O)O)cc1 (stereo not given) | 0.294
CC(=O)N(CC(O)CN(C(C)=O)c1c(I)c(C(=O)NCC(O)CO)c(I)c(C(=O)NCC(O)CO)c1I)c1c(I)c(C(=O)NCC(O)CO)c(I)c(C(=O)NCC(O)CO)c1I (stereo not given) | 0.83
